The text below walks through data of PubChem BioAssay AID504697 (The Scripps Research Institute Molecular Screening Center, 2011).

Calls of active or inactive are those of the source.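 Rule for the calls: active = EC50 at or below 10 µM; inactive = EC50 above 10 µM.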

The assay is described as follows: compound autofluorescence in calcium buffer – biochemical, fluorescence, no RTF in test wells, artefact control for cardiac thin filament activator project, dose response (AID 504697).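 Note: emission near 535 nm under roughly 485 nm excitation as for IANBD.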 The conditions noted are these: compound-only fluorescence in RTF assay buffer with Ca2+ (no RTF in test wells), artifact counterscreen. (Counterscreens check selectivity or assay interference.)
Usually EC50 stands for the concentration giving half of the maximal effect. For the compound `CCOC(=O)c1sc(-c2ccc(F)cc2)cc1NC(=O)Nc1ccccc1OC`, the EC50 is > 71.4 µM (inactive).

Take `Cc1cc(S(=O)(=O)N2CCCC(C(=O)Nc3ccc(C(=O)O)cc3)C2)ccc1Cl` (stereo unspecified): the EC50 was > 71.5 µM (inactive).

For `Nc1ccc2nc3c(=O)[nH]c(=S)[nH]c3nc2c1`, the EC50 is 2.93 µM (active).

Take `O=C(O)c1cc(NCc2ccc(F)cc2)ccc1N1CCOCC1`: the EC50 is > 71.5 µM (inactive).

`COc1cc(/C=C(\C#N)c2nc3ccccc3[nH]2)cc(OC)c1O`: the EC50 is 11.1 µM (inactive).

With `Cn1ncc2c(O/N=C(\N)c3ccc(C(F)(F)F)cc3)ncnc21`, the EC50 is > 71.5 µM (inactive).

In the case of `CCN(CC)c1ccc(/C=c2\sc3nc4ccccc4n3c2=O)c(O)c1`, the EC50 was 14.4 µM (inactive).

Consider `N#CC1=C(N)Oc2ccc3ccc(O)cc3c2C1c1ccsc1` (stereo unspecified), for which the EC50 is 65.8 µM (inactive).

In the case of `Cc1nnc(SCC(=O)NC(C)(C)C)n1C1CCCCC1`, the EC50 was > 71.5 µM (inactive).

For the compound `O=C(COc1ccccc1F)NC1CC1`, the EC50 was > 71.5 µM (inactive).

Turning to `N#C/C(=C\c1ccc(N2CCOCC2)o1)C(=O)NC1CCCCC1`, the EC50 is 16.5 µM (inactive).

For `O=C(N/N=C/c1sc2ccccc2c1O)c1ccccc1`, the EC50 was 17.9 µM (inactive).

`CN(C)CCN(C)Cc1c2ccccc2c(CN(C)CCN(C)C)c2ccccc12`: the EC50 is > 71.5 µM (inactive).

Turning to `COc1ccc(/C=N/NC(=O)c2cccnc2)cc1CN1CCOCC1`, the EC50 was > 71.5 µM (inactive).

Turning to `Cn1nccc1NC(=O)Nc1cccc(Cl)c1Cl`, the EC50 was > 71.4 µM (inactive).

On to `CC(C(=O)c1ccc(Br)cc1)[n+]1cccc2ccccc21` (stereo unspecified), for which the EC50 was > 71.5 µM (inactive).

`Cc1cc(C=C2C(=O)c3ccccc3C2=O)c(C)n1-c1ccccc1`: the EC50 was 29.9 µM (inactive).

Regarding `CN(/N=C/c1ccc(-c2ccc([N+](=O)[O-])cc2)o1)c1ccccc1`, the EC50 was > 71.5 µM (inactive).

Turning to `O=C(CSC1=NS(=O)(=O)c2ccccc2N1)N1CCCCC1`, the EC50 is > 71.5 µM (inactive).

`O=C(CSc1nnc(COc2ccccc2)o1)N1CCN(c2ccccc2)CC1`: the EC50 was > 71.5 µM (inactive).

For `COc1ccccc1/C=C/C=C1\Oc2c(ccc(O)c2CN2CCN(CCO)CC2)C1=O`, the half-maximal effective concentration (EC50) was 3.63 µM (active).

With `O=C(Nc1ccc(C(=O)N2CCOCC2)cc1)Nc1cccc(Cl)c1`, the EC50 is > 71.5 µM (inactive).

As for `CC(Oc1ccc(F)cc1)C(=O)Nc1sc2c(c1C(=O)NCc1cccnc1)CCCC2` (stereo unspecified), the EC50 was > 71.5 µM (inactive).

Regarding `Cc1ccc(NC(=O)CN(C)c2ccc(S(=O)(=O)N3CCCC3)cn2)cc1`, the EC50 was > 71.5 µM (inactive).

With `O=C(O)c1ncc(-c2ccccc2)cn1`, the EC50 was > 71.5 µM (inactive).

For the compound `O=C(COC(=O)c1ccc(O)cc1)Nc1ccc2c(c1)OCCO2`, the EC50 was > 71.5 µM (inactive).

`O=C(Nc1ccccc1)NC1CS(=O)(=O)CC1O` (stereo unspecified): the EC50 was > 71.5 µM (inactive).

In the case of `COc1ccc(CCNC(=O)COC(=O)c2cc(=O)[nH]c3ccccc23)cc1`, the EC50 was > 71.5 µM (inactive).

In the case of `CCCN1C=CC(=CC=C(C#N)C#N)C=C1`, the EC50 is 19.9 µM (inactive).

As to `Cc1nnc(N/N=C/c2ccc(O)c([N+](=O)[O-])c2)[nH]c1=O`, the EC50 was > 71.5 µM (inactive).

For `N#C/C(=C\c1ccc(N2CCOCC2)o1)c1nc2ccccc2[nH]1`, the concentration for a half-maximal effect (EC50) was 1.37 µM (active).

For the compound `CN(/N=C/c1ccc(N(C)C)cc1)C1=NS(=O)(=O)c2ccccc21`, the EC50 is 22.5 µM (inactive).

Regarding `CCc1ccc(C(=O)NNC(=O)c2cccc(N3C(=O)CCC3=O)c2)cc1`, the EC50 was > 71.5 µM (inactive).

As to `CC(C)CNC(=S)NC(=O)c1ccccc1Cl`, the EC50 is > 71.4 µM (inactive).

Regarding `Fc1ccc(-c2[nH]ncc2CN(CC2CCC2)CC2CCCO2)c(F)c1` (stereo unspecified), the EC50 was > 71.5 µM (inactive).

Consider `Cc1cc(/C=C2\SC(=S)N(C)C2=O)c(C)n1-c1ccccc1O`, for which the EC50 is 15.7 µM (inactive).
